# Experimental data taken from PubChem BioAssay (EPA / NIEHS).
# More than one record can exist for a structure, and the calls need not agree. The source made the active and inactive calls. The calls were made as follows: active = hit-call score of the fitted dose curve at least 0.9, where 1 is the maximum; inactive = score below 0.9.
# Experiment: CCTE_Shafer_MEA_acute_firing_rate_mean: CCTE's Neural Acute Assay for Mean Firing Rate, Shafer Lab (AID 2284009)
# Protocol: CCTE_Shafer_MEA_acute assay is conducted using Axion Biosystems 48 well microelectrode array (MEA) plates and Maestro recording system. Each well of the MEA plate contains a grid of 16 microelectrodes embedded in the culture surface. Electrically active cells, such as neurons, can be cultured over the electrodes, and electrical activity in these cells can be recorded extracellularly. The spontaneous firing of neurons is captured from each electrode on a microsecond timescale providing both temporally and spatially precise data. […] The CCTE_Shafer_MEA_acute assay uses primary cultures of rat cortical neurons. As these cultures mature over time, neural networks develop functional activity and form cohesive networks in which electrical activity can be highly coordinated. Baseline 40-minute recordings are made on days post-plating 13 or 15, followed by a secondary 40-minute recording after chemical exposure.CCTE_Shafer_MEA_acute_firing_rate_mean is a component of the CCTE_Shafer_MEA_acute assay. It measures the frequency number of spikes (action potential firings) as the total number of spikes divided by the length of the recording in a microelectrode array (MEA) using Axion Biosystems Maestro 768 channel amplifier with the AxIS adaptive spike detector. The firing rate is divided by the number of electrodes to report a well-mean value. The recordings before and after chemical treatment are used to calculate a percent change in the mean firing rate in each well.Data from the assay component CCTE_Shafer_MEA_acute_firing_rate_mean was analyzed into 1 assay endpoint. This assay endpoint, CCTE_Shafer_MEA_acute_firing_rate_mean, was analyzed in the negative analysis fitting direction relative to DMSO as the negative control and baseline of activity. Using a type of functional reporter, gain or loss-of-signal activity can be used to understand electrical activity.
# Spontaneous activity in the cortical cultures was recorded using an Axion Biosystems Maestro 768 channel amplifier and Axion Integrated Studios (AxIS) v1.8 (or later) software. The amplifier recorded from all channels simultaneously (gain = 1200 x; sampling rate = 12.5 kHz/channel): raw signals were filtered with a Butterworth band-pass filter (300-5000 Hz), which filters out slower local field potentials leaving only fast potentials, i.e., "spikes", arising from extracellular currents associated with action potentials (Pine 2006; Wheeler and Nam 2011). On-line spike detection of filtered signals was conducted with the AxIS adaptive spike detector, using a threshold of 8x the root mean squared (rms) noise on each channel. Any electrodes with rms noise levels greater than 5 uV were grounded (e.g., no data were recorded). Once grounded, an electrode was grounded for the duration of the experiment. All recordings were conducted at 37 C. Wells were deemed usable if on the day of the exposure >/= 10 electrodes were active (defined as >/= 5 spikes/min). On DIV 13 or 15, a minimum of three wells from one cortical culture preparation were treated with each compound (0.03-40 uM). Prior to recording baseline activity, each mwMEA plate was placed in the Maestro at 37 C and allowed to sit for 20 min while firing rates stabilized. Baseline activity (40 min) was recorded before the addition of each compound. An additional 40 min of spontaneous activity was recorded in the presence of each compound. Changes in network parameters relative to baseline were assessed following compound treatment.
SMILES,outcome,AC50
O=[N+]([O-])O,inactive,88.5 nM (active)
O=c1c2ccccc2c(=O)c2c1cc(Cl)c1[nH]c3c([nH]c12)c(Cl)cc1c(=O)c2ccccc2c(=O)c13,inactive,–
CP(=O)(O)CC[C@H](N)C(=O)O,inactive,–
O=C(O)CNCP(=O)(O)O,inactive,–
CC1(C)[C@H](C=C(Cl)Cl)[C@@H]1C(=O)O[C@@H](C#N)c1cccc(Oc2ccccc2)c1,inactive,–
[Cd+2].[Cl-].[Cl-],inactive,–
CC1(C)[C@H](C(=O)O[C@H](C#N)c2cccc(Oc3ccccc3)c2)[C@@H]1C=C(Br)Br,–,1620 nM (active)
c1cc[n+]2c(c1)-c1cccc[n+]1CC2,inactive,–
CC1(C)[C@@H](C=C(Cl)Cl)[C@@H]1C(=O)O[C@@H](C#N)c1ccc(F)c(Oc2ccccc2)c1,–,2970 nM (active)
C#CCN(C)[C@H](C)Cc1ccccc1,inactive,–
COc1ccc(CO)cc1,inactive,–
CCCC[N+](CCCC)(CCCC)CCCC,–,3.01 nM (active)
Oc1ccc(C2(c3ccc(O)cc3)c3ccccc3-c3ccccc32)cc1,–,8.83 nM (active)
Cc1ccc(OP(=O)(Oc2ccc(C)cc2)Oc2ccc(C)cc2)cc1 (tested in a mixture with another compound),–,4200 nM (active)
CP(=O)(O)CCC(N)C(=O)O (stereo unspecified),inactive,–
